Inconclusive results are not listed. Values without a mark were called inactive. The source made the active and inactive calls. Calls follow the shape of the dose curve; as a rule, active = well fitted curve in the direction sought with a large enough effect; inconclusive = small, poorly fitted or top-dose-only effect, or another doubt; inactive = no such curve, though single readings can be large; an effect the other way counts as inactive or inconclusive.

16 compounds from PubChem BioAssay (NCATS) can be followed below.

Test [1] in a line: Quantitative High-Throughput drug screen in 47 multiple myeloma cell lines against the NCATS MIPE library collection: KMS26_JCRB cell viability assay (AID 1918975).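 Also: 100% = DMSO-treated wells and 0% = wells with media only; nearly all actives have a fitted effect of over 45% in size.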 The method in brief: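 Inhibition of cell viability is measured here. Each line was plated at 500 cells per well, treated with MIPE 4.0 drugs, kept 48 hours at 37C, then assayed for ATP content by CellTiter-Glo luminescence.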

Test [2] can be described thus: Quantitative High-Throughput drug screen in 47 multiple myeloma cell lines against the NCATS MIPE library collection: NCIH929_DSMZ cell viability assay (AID 1918978). Also: nearly all actives have a fitted effect of over 35% in size. Also: potency is read from the fitted curve at half-maximal effect. In short, it runs like this:
(§1)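 ATP-based luminescence (CellTiter-Glo, 5 min RT incubation) quantified surviving cells following two days' treatment with MIPE 4.0 agents at 37 °C, 5% CO2.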

Test [3] in a line: Quantitative High-Throughput drug screen in 47 multiple myeloma cell lines against the NCATS MIPE library collection: OCIMY1_PLB cell viability assay (AID 1918979).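 Also: 100% = DMSO-only wells and 0% = cell-free media-only wells; nearly all actives have a fitted effect of over 35% in size.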 The method in brief:
as §1

Test [4] in a line: Quantitative High-Throughput drug screen in 47 multiple myeloma cell lines against the NCATS MIPE library collection: MM1R_ATCC cell viability assay (AID 1918981). Also: nearly all actives have a fitted effect of over 35% in size. Also: potency is read from the fitted curve at half-maximal effect. In short, it runs like this:
as §1

The nature of test [5]: Quantitative High-Throughput drug screen in 47 multiple myeloma cell lines against the NCATS MIPE library collection: OCIMY5_PLB cell viability assay (AID 1918988). Also: nearly all actives have a fitted effect of over 65% in size. Also: potency is read from the fitted curve at half-maximal effect. The method in brief: as §1
Test [6] in a line: Quantitative High-Throughput drug screen in 47 multiple myeloma cell lines against the NCATS MIPE library collection: U266_ATCC cell viability assay (AID 1919864). Also: nearly all actives have a fitted effect of over 35% in size. Also: potency is read from the fitted curve at half-maximal effect. The method in brief:
as §1

Test [7] can be described thus: Quantitative High-Throughput drug screen in 47 multiple myeloma cell lines against the NCATS MIPE library collection: XG6_PLB cell viability assay (AID 1919865). Also: nearly all actives have a fitted effect of over 40% in size. Also: potency is read from the fitted curve at half-maximal effect.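 As to viability (% of control): 100% = DMSO-only wells and 0% = media-only wells.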 In short, it runs like this: as §1
Test [8] in a line: Quantitative High-Throughput drug screen in 47 multiple myeloma cell lines against the NCATS MIPE library collection: XG1_PLB cell viability assay (AID 1919866). Also: nearly all actives have a fitted effect of over 35% in size. Also: potency is read from the fitted curve at half-maximal effect. The method in brief:
as §1

Test [9] is described as follows: Quantitative High-Throughput drug screen in 47 multiple myeloma cell lines against the NCATS MIPE library collection: MM1S_ATCC cell viability assay (AID 1918980). Also: nearly all actives have a fitted effect of over 45% in size. Also: potency is read from the fitted curve at half-maximal effect.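 As to viability (% of control): 100% = wells with DMSO only and 0% = wells with media only.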 In short, it runs like this: as §1
The nature of test [10]: Quantitative High-Throughput drug screen in 47 multiple myeloma cell lines against the NCATS MIPE library collection: KMS28PE_JCRB cell viability assay (AID 1918983). Also: nearly all actives have a fitted effect of over 35% in size. Also: potency is read from the fitted curve at half-maximal effect. In short, it runs like this: as §1
The nature of test [11]: Quantitative High-Throughput drug screen in 47 multiple myeloma cell lines against the NCATS MIPE library collection: L363_DSMZ cell viability assay (AID 1918984). Also: nearly all actives have a fitted effect of over 40% in size. Also: potency is read from the fitted curve at half-maximal effect. The following applies: L363 myeloma viability, CellTiter-Glo ATP luminescence, 48 h; viability (% of control): at 45.8 µM (top of the series). In short, it runs like this:
as §1
(ATP-based viability assays read luminescence as a measure of living cells.)

Test [12] in a line: Quantitative High-Throughput drug screen in 47 multiple myeloma cell lines against the NCATS MIPE library collection: KMS34_JCRB cell viability assay (AID 1918985).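 Also: 100% = DMSO-only wells and 0% = media-only wells; nearly all actives have a fitted effect of over 40% in size.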 The method in brief:
as §1

Test [13] in a line: Quantitative High-Throughput drug screen in 47 multiple myeloma cell lines against the NCATS MIPE library collection: OPM1_PLB cell viability assay (AID 1918989). Also: nearly all actives have a fitted effect of over 40% in size. Also: potency is read from the fitted curve at half-maximal effect.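 As to viability (% of control): 100% = DMSO-only wells and 0% = media-only wells.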 The method in brief:
as §1

Test [14] can be described thus: Quantitative High-Throughput drug screen in 47 multiple myeloma cell lines against the NCATS MIPE library collection: MOLP8_DSMZ cell viability assay (AID 1918977). Also: nearly all actives have a fitted effect of over 45% in size. Also: potency is read from the fitted curve at half-maximal effect.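 As to viability (% of control): 100% = DMSO-only wells and 0% = media-only wells without cells.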 The method in brief: as §1
Test [15] is described as follows: Quantitative High-Throughput drug screen in 47 multiple myeloma cell lines against the NCATS MIPE library collection: OCIMY7_PLB cell viability assay (AID 1918987). Also: nearly all actives have a fitted effect of over 65% in size. Also: potency is read from the fitted curve at half-maximal effect. The following applies: OCI-MY7 myeloma viability, CellTiter-Glo ATP, 48 h; viability (% of DMSO): at 45.8 µM (top of the series). The method in brief: as §1
Test [16] is described as follows: Quantitative High-Throughput drug screen in 47 multiple myeloma cell lines against the NCATS MIPE library collection: LP1_DSMZ cell viability assay (AID 1918982). Also: nearly all actives have a fitted effect of over 35% in size. Also: potency is read from the fitted curve at half-maximal effect. In short, it runs like this:
as §1

Test [17] can be described thus: Quantitative High-Throughput drug screen in 47 multiple myeloma cell lines against the NCATS MIPE library collection: SKMM1_PLB cell viability assay (AID 1919863). Also: nearly all actives have a fitted effect of over 35% in size. Also: potency is read from the fitted curve at half-maximal effect. The following applies: SKMM1 myeloma viability, CellTiter-Glo ATP, 48 h; viability: active compounds read low. In short, it runs like this:
as §1

A short description of test [18]: Quantitative High-Throughput drug screen in 47 multiple myeloma cell lines against the NCATS MIPE library collection: MMM1_PLB cell viability assay (AID 1918976). In short, it runs like this:
as §1

As for `O=C(O)CCNc1cc(N2CCc3ccccc3CC2)nc(-c2ccccn2)n1`, the Potency result in test [1], in test [2], in test [3], in test [6] and in [7] was “inactive” in each case. For the same compound, the Potency in test [4] is 16.6 µM (active); in test [5], 23.5 µM (active); in test [8], 20.9 µM (active).
`C[C@]12CC[C@@H]3c4ccc(O)cc4CC[C@H]3[C@H]1[C@@H](O)[C@@H](O)[C@H]2O`: the Potency result in test [1], in test [2], in test [3], in [10], in test [11] and in test [12] was “inactive” each time. In test [13], the Potency result is “inactive”. Moreover, the Potency is 26.4 µM (active) in [9] and 14.8 µM (active) in test [7].
Regarding `c1ccc(CNc2nc(N3CCOc4ccccc43)nc3c2CCCC3)cc1`, the Potency entry in [14], in [2], in test [4], in test [10], in [11] and in [15] was “inactive” each time. Further, the Potency result in test [13], in test [6], in test [7] and in [8] was “inactive” each time.
One may read the viability as a read-out of living cells in per cent, often relative to untreated cells. On to `CC(C)(CO)[C@@H](O)C(=O)NCCC(=O)O`, for which the Potency result in [14], in test [2], in test [3], in [9], in test [4] and in test [16] was “inactive” each time. Further, the Potency result in [15], in test [5], in [13] and in [8] was “inactive” in each case. Further, the viability in test [17] is 102%. Further, the Potency in [7] is 20.9 µM (active).
Turning to `Cc1cc2nc3c(=O)[nH]c(=O)nc-3n(CC(O)C(O)C(O)CO)c2cc1C` (centres undefined), the Potency entry in test [14], in test [2], in [3], in test [9] and in test [6] was “inactive” throughout. Besides, the Potency was 0.0833 µM (active) in test [10], 18.7 µM (active) in test [13], 20.9 µM (active) in test [17] and 7.43 µM (active) in [7].
For `N[C@@H](CC(=O)N1CCn2c(nnc2C(F)(F)F)C1)Cc1cc(F)c(F)cc1F`, the figures for the Potency in test [18], in test [9] and in [10] were 1.87 µM (active), 26.4 µM (active) and 9.35 µM (active), respectively. Moreover, the Potency result in test [2], in test [3], in [4], in test [7] and in [8] was “inactive” in each case.
For the compound `CN(C)CCCNC(=O)c1ccc(-c2cc(O)c3ncccc3c2)cc1`, the Potency in test [18] was 11.8 µM (active); in test [2] it was 23.5 µM (active); in test [9] it was 20.9 µM (active); in [4], 20.9 µM (active); in test [16], 8.33 µM (active); in test [10], 9.35 µM (active). Moreover, the Potency in test [11] is 20.9 µM (active); in test [5], 20.9 µM (active); in [17] it was 14.8 µM (active); in [6] it was 20.9 µM (active).
As to `OCCn1cc(-c2ccc3c(c2)CCC3=NO)c(-c2ccncc2)n1`, the Potency in test [14] is 66.2 nM (active); in test [2], 20.9 µM (active); in test [9], 26.4 µM (active); in test [7] it was 13.2 µM (active). Moreover, the Potency entry in test [3], in [10], in test [12] and in [13] was “inactive” throughout.
On to `Cc1ccc(S(=O)(=O)OCC(=O)Nc2ccc(C(=O)O)c(O)c2)cc1`, for which the Potency entry in test [14], in test [16] and in test [13] was “inactive” in each case. In addition, the Potency in [2] is 7.43 µM (active); in [5], 18.7 µM (active); in [7], 3.72 µM (active). In [17], the viability was 102%.
Consider `O=C(CCCN1CCN(c2ccc(F)cc2)CC1)NC1c2ccccc2CSc2ccccc21` (centres undefined), for which the Potency in test [18] was 5.9 µM (active); in [9] it was 10.5 µM (active); in test [4], 18.7 µM (active); in [16], 2.96 µM (active); in [10] it was 11.8 µM (active); in test [11], 4.69 µM (active). Also, the Potency is 16.6 µM (active) in [5]; 5.9 µM (active) in test [17]; 20.9 µM (active) in [6]; 14.8 µM (active) in test [7]; 11.8 µM (active) in [8].
For `COc1cc2nccc(Oc3ccc(NC(=O)Nc4ccc(F)cc4F)c(F)c3)c2cc1OC`, the Potency is 0.0935 µM (active) in test [18]; 2.96 µM (active) in test [4]; 9.35 µM (active) in test [16]; 6.62 µM (active) in test [10]; 1.87 µM (active) in test [5]; 11.8 µM (active) in [6]. Also, the Potency entry in test [2], in [7] and in [8] was “inactive” each time.
For `COc1cc(C=CC(=O)O)ccc1O`, the Potency result in test [14], in test [2], in test [4], in [10], in [12] and in [5] was “inactive” throughout. In test [7], the Potency result was “inactive”. Also, in [17], the viability is 124%.
With `COc1nc(C)cnc1NS(=O)(=O)c1cccnc1-c1ccc(-c2nnco2)cc1`, the Potency in test [18] was 5.26 µM (active). Also, the Potency result in test [2], in test [3], in [9], in [4], in [16] and in test [6] was “inactive” each time. The Potency entry in [7] and in test [8] was “inactive” throughout. Moreover, in [17], the viability was 126%.
`O=c1[nH]c(=O)n([C@H]2C[C@@H](O)[C@@H](CO)O2)cc1C(F)(F)F`: the Potency was 3.32 µM (active) in test [18]; 10.5 µM (active) in test [2]; 10.5 µM (active) in [9]; 7.43 µM (active) in test [4]; 16.6 µM (active) in [10]; 14.8 µM (active) in test [5]. Moreover, the Potency in [17] is 5.9 µM (active); in test [7], 1.87 µM (active). In test [13], the Potency result was “inactive”.
As to `O=C(O)Cc1cccc(OCCCN(Cc2cccc(C(F)(F)F)c2Cl)CC(c2ccccc2)c2ccccc2)c1`, the Potency is 6.62 µM (active) in test [18]; 18.7 µM (active) in test [2]; 20.9 µM (active) in [9]; 23.5 µM (active) in test [10]; 13.2 µM (active) in test [15]; 18.7 µM (active) in [13]. Further, the Potency in test [17] was 11.8 µM (active); in test [8] it was 20.9 µM (active). Further, the Potency entry in [3] is “inactive”.
Take `C=C[C@@H]1CN2CCC1C[C@@H]2C(O)c1ccnc2ccc(OC)cc12` (some centres undefined): the Potency in test [18] is 11.8 µM (active); in test [4], 18.7 µM (active); in [10], 16.6 µM (active); in test [5], 3.32 µM (active); in test [6] it was 10.5 µM (active). Further, the Potency entry in test [2] and in test [3] was “inactive” each time.
